Bioassay records (PubChem)
FBW7 act – FBW7 E3 ligase activators, primary screen, biochemical, AlphaScreen, human; AlphaScreen FBW7–phospho-cyclin E peptide binding, activator screen; normalized activity (activation), % at 26.1 µM; 650,000 tested, 0.13% active; in the data active = normalized activity above about 1.9%;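 note: purified mutant Fbw7 with reduced substrate affinity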
Target sequence (Q969H0 whole entry, looked up): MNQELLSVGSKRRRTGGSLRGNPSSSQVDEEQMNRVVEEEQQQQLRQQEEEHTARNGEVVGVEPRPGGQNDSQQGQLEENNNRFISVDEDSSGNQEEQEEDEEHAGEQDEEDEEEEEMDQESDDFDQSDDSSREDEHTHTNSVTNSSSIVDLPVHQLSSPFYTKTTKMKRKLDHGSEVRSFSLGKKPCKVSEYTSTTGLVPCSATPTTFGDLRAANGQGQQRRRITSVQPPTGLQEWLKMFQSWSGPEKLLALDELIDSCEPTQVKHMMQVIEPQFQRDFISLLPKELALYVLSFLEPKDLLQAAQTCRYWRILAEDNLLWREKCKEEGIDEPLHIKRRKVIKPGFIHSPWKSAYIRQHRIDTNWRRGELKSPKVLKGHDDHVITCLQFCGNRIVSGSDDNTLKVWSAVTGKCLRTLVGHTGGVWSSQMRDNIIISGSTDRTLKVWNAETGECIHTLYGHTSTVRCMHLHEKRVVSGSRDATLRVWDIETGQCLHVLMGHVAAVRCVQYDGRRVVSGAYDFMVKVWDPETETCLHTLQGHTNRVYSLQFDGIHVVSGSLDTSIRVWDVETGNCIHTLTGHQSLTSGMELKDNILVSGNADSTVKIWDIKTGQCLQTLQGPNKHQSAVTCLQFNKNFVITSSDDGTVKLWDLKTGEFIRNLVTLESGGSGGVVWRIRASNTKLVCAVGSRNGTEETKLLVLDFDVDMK
TEAD-YAP inh – TEAD-YAP interaction inhibition, primary screen, TEAD-YAP interaction inhibitor project, luminescence, HEK-TIYL cells; TEAD-Gal4/YAP UAS-luciferase luminescence; inhibition, % at 9.12 µM; 640,000 tested, 1.4% active; in the data active = inhibition above about 32%;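 note: 0% = median of test compound wells and 100% = reference inhibitor wells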
GPR151 activ – activators of human GPR151, primary screen, cell-based, PathHunter beta-arrestin, luminescence; G-protein coupled receptor 151 (Homo sapiens), Q8TDV0; PathHunter beta-arrestin GPR151 cells; activation, % at 11.2 µM; 650,000 tested, 1% active; in the data active = activation above about 4.9%;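 note: 0% = median of compound wells and 100% = cells with positive control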
MITF primary – MITF inhibitors, primary screen, biochemical, AlphaScreen, human. AlphaScreen MITF homodimerization, bead proximity signal. Microphthalmia-associated transcription factor (Homo sapiens), O75030. inhibition, % at 2.6 µM. 650,000 tested, 0.91% active; in the data active = inhibition above about 50%;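 note: 0% = vehicle wells with protein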
* hit, by the source's call; nt = no result shown. A selection: hits, their analogues and other compounds. The true share with any hit is near 3.5%.

SMILES	FBW7 act	TEAD-YAP inh	GPR151 activ	MITF primary
CCOC(=O)CCCSc1nc(N)c2c3c(sc2n1)CCCC3	0	88*	0	7
CCCN(C(=O)c1ccc(Cl)cc1)c1c(C)n(C)n(-c2ccccc2)c1=O	3.2*	-6	-1	3
Oc1ccc(/C=N/NC(=S)N2CCOCC2)cc1	0	50*	-3	13
CCn1c(C2COc3ccc(OC)cc3C2)nc2cc(F)c(-c3ccnc4[nH]ccc34)cc21 (centres undefined)	0	-1	1	58*
COC(CNc1cc(-c2ccccc2)nc(-c2ccccn2)n1)OC	-1	48*	1	12
Cc1ccc(OCC(=O)Nc2ccc(Cl)cn2)c(Br)c1	0	40*	-2	-6
O=C(NC1CC1)c1csc(Nc2cccnc2)n1	0	7	1	8
Cc1ccc2cc3c(nc2c1)OCC(=O)N(Cc1ccccc1)C3	0	48*	3	3
c1cnc(Nc2nc(NCc3cccnc3)c3ncn(-c4ccsc4)c3n2)nc1	0	7	0	-4
C=C(C)CN1CCN(c2c(Cl)cccc2NC(=O)c2ccc(Br)o2)CC1	0	-5	1	6
O=C1NN(c2ccc(I)cc2)C(=O)/C1=C\c1ccccc1O	0	0	-1	54*
CC1CCCCN1CCCNc1nc2ccccc2c2nc(-c3cccnc3)nn12 (centres undefined)	1	50*	0	18
NC(=O)CCC(NC(=O)NC1CCCCC1)C(=O)O (centres undefined)	2.1*	-10	-1	20
COc1cccc(CN2CCc3nc(-c4ccccn4)nc(N4CCCC4)c3C2)c1	-1	41*	0	12
CC(C)(C)NC(=O)CSc1ncnc2sc3c(c12)CCCC3	0	1	1	1
Cc1cc(NCCO)n2nc(C)c(-c3ccc(F)cc3)c2n1	0	0	0	3
Cc1ccc(C)c(CSc2nc3[nH]ncc3c(=O)[nH]2)c1	0	37*	1	10
CCOc1ccc2ccccc2c1C1NC(=S)NC(C)=C1C(=O)N(C)C (centres undefined)	0	2	1	-6
COc1ccc(CCNC(=O)c2cc(C)no2)cc1OC	0	6	-1	15
CCOc1ccc(C(=O)Oc2coc(CSc3nccc(C)n3)cc2=O)cc1OCC	0	3	-2	1
CCC(=O)N1CCc2ccc(NC(=O)c3c(F)cccc3F)cc2C1	0	33*	-1	18
CCCCc1ccc(-n2nnnc2SCC(=O)Nc2sccc2C(N)=O)cc1	0	37*	0	-2
CC1CCCC(NC(=O)c2ccc3c(=O)n(Cc4ccco4)c(=S)[nH]c3c2)C1C (centres undefined)	0	-9	-1	5
C[C@@H](O)CCC[C@H](O)/C=C/C1=C(C/C=C\CCCC(=O)O)C(=O)CC1	nt	nt	-1	0
CC1=C(C)CC2C(=O)N(c3cc(C)ccc3C)C(=O)C2C1 (centres undefined)	0	3	0	-11
SMILES	FBW7 act	TEAD-YAP inh	GPR151 activ	MITF primary
Cc1ccnc(NC(c2ccncc2)c2ccc3cccnc3c2O)c1 (centres undefined)	0	79*	1	113*
N#CC(C#N)=NNc1ccc(SC(F)F)cc1	0	74*	1	6
Cc1ccc2nc3c(cc(C#N)c(=N)n3CCN3CCOCC3)c(=O)n2c1	0	-32	-1	0
COc1ccccc1Nc1nc(C2(C)CC(CC(C)C)C(=O)O2)cs1 (centres undefined)	0	55*	-1	8
CCOC(=O)c1c(C)[nH]c(-c2csc(N)n2)c1C	0	32*	1	6
CCOc1ccc(Nc2nc(C3(C)CC(CC(C)C)C(=O)O3)cs2)cc1 (centres undefined)	0	7	0	7
CC1CCC(C(C)C)C(OC(=O)Cn2c[n+](CC(=O)OC3CC(C)CCC3C(C)C)c3ccccc32)C1 (centres undefined)	0	5	1	14
Nc1nc(NCCc2ccc(O)cc2)cc(N2CCN(c3ccccn3)CC2)n1	0	0	0	-6
Cc1cc(O)cc2c1C(=O)/C(=C/c1cccc(Cl)c1)O2	0	26	-6	10
